Experiment [1] in a line: resazurin metabolic signal in HepG2 cells – cell-based, resazurin fluorescence, 24 h, PK04 Diversity Set, profiling panel (AID 1172). Further: test concentration not given here. The note with it: HepG2 viability, higher = more signal.
The nature of experiment [2]: budding yeast growth changes without added modifier – OD600, strain BY4716, 24 h, basal condition, primary screen (AID 1173). The note with it: S. cerevisiae BY4716 growth, OD600, 24 h; higher = more signal, called active from +8 up or from −8 down.
A short description of experiment [3]: viability profiling in MM1S myeloma cells – cell-based, resazurin fluorescence, basal, 24 h, PK04 Diversity Set, profiling panel (AID 1174).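 Further: MM1S multiple myeloma cell line; test concentration not given here.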 The settings on record: higher = more signal, called active from +8 up or from −8 down.
In experiment [4] the target is Dihydroorotate dehydrogenase (quinone), mitochondrial (Plasmodium falciparum (isolate 3D7)) (UniProt Q08210). In words: inhibition of P. falciparum DHODH – biochemical, C-terminal His tag, absorbance 600 nm, primary screen (AID 1175).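 Further: recombinant parasite enzyme with a five histidine tag at its C terminus; test concentration not given here.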 The note with it: PfDHODH enzyme, DCIP absorbance 600 nm; higher = more signal, called active from +8 up or from −8 down.
Experiment [5] is described as follows: inhibition of PAO1 biofilm formation – strain PAO1, LB-PBS medium, absorbance 600 nm, primary screen (AID 1176). Further: test concentration not given here. The note with it: P. aeruginosa PAO1 growth/biofilm, A600, 12 h; higher = more signal.
Experiment [6] is described as follows: growth modulation of vineyard yeast isolate – strain RM11-1a, OD600, basal, 24 h, primary screen (AID 1177).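 Further: cultures grown under basal conditions with no added stressor; test concentration not given here.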 The note with it: S. cerevisiae RM11-1a growth, OD600, 24 h; higher = more signal, called active from +8 up or from −8 down.
Experiment [7] in a line: growth of efflux-deficient E. coli DRC39 – strain DRC39, OD650, 24 h, E. coli filamentation inducers, primary screen (AID 1178).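 Further: growth measured as culture turbidity by optical density at 650 nm; test concentration not given here.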 The settings on record: E. coli DRC39 acrAB, higher = more signal, called active from +8 up or from −8 down.
Experiment [8] is described as follows: growth of efflux-deficient E. coli DRC39 – strain DRC39, OD650, 48 h, E. coli filamentation inducers, primary screen (AID 1179).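 Further: screen aims at cell division blockers that make cells filament.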 The note with it: E. coli DRC39 delta-acrAB growth, higher = more signal, called active from +8 up or from −8 down.
Experiment [9] is described as follows: viability profiling in RPMI8226 myeloma cells – cell-based, resazurin fluorescence, basal, 24 h, PK04 Diversity Set, profiling panel (AID 1180).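 Further: RPMI8826 multiple myeloma cell line at 5000 cells per well; test concentration not given here.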 The note with it: higher = more signal.
The target in experiment [10] is E3 ubiquitin-protein ligase XIAP (Homo sapiens) (UniProt P98170). In words: small molecules binding XIAP protein – biophysical, small-molecule microarray, fluorescence 635 nm, primary screen (AID 1181).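 Further: score merges 667 nm emission and signal to noise over triplicate slides.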 The note with it: higher = more signal.

Active and inactive are the calls of the source. Unless noted, how the calls were made is not given here.

Sequence of Dihydroorotate dehydrogenase (quinone), mitochondrial (Plasmodium falciparum (isolate 3D7)) (Q08210 whole entry, looked up): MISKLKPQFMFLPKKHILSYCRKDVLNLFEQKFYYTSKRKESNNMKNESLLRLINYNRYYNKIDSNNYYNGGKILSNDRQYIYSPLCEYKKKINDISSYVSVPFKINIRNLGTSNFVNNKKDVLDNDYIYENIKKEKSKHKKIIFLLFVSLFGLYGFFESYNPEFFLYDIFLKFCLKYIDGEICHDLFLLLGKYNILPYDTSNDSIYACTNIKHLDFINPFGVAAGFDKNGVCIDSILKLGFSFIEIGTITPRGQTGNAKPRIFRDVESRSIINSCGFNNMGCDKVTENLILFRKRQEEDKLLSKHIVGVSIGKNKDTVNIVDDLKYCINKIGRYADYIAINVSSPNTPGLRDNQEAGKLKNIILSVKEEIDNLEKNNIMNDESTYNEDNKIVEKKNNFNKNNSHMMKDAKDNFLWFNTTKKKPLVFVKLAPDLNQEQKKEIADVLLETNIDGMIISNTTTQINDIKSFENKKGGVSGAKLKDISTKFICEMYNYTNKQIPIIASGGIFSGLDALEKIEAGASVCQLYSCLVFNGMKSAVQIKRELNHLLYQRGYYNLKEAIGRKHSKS
Sequence of E3 ubiquitin-protein ligase XIAP (Homo sapiens) (P98170 whole entry, looked up): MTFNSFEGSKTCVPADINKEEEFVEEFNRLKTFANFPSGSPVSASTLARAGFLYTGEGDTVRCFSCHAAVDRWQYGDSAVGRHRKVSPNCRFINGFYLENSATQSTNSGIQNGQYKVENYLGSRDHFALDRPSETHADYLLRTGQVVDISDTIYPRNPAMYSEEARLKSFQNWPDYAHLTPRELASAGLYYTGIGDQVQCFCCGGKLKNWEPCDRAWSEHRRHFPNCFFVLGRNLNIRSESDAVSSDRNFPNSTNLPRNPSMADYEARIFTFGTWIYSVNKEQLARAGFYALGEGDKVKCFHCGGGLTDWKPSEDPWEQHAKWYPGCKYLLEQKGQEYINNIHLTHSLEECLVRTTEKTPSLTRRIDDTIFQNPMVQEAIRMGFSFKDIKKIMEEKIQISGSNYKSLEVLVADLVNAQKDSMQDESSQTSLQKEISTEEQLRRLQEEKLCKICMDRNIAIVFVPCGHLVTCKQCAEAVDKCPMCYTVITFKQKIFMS

`O=C1C[C@@](C(=O)NC2CC2)(c2ccc([N+](=O)[O-])cc2)[C@@H](c2ccc(CO)cc2I)N1C1CCCCC1`: the z-score in experiment [1] is 0.0684; in [2], -0.466 (inactive); in [3] it was -0.191 (inactive); in experiment [5], 0.512 (inactive); in experiment [6] it was -0.0222 (inactive); in [7], 0.149 (inactive). Besides, the z-score in experiment [8] is -0.528 (inactive); in experiment [9], -0.538. Besides, the composite z-score was -0.716 (inactive) in experiment [4] and 0.123 in experiment [10].

Regarding `COCCOC(=O)N1C(=O)[C@@]2(c3cc(C#Cc4ccc(OC)cc4)ccc31)[C@H](c1ccc(O)cc1)N1[C@H](c3ccccc3)[C@H](c3ccccc3)OC(=O)[C@H]1[C@@H]2C(=O)N1CCc2cc(OC)c(OC)cc2C1`, the z-score in experiment [1] is 0.28; in experiment [2], -0.465 (inactive); in experiment [3] it was -0.0918 (inactive); in experiment [5] it was 0.457 (inactive); in [6], -0.694 (inactive); in experiment [7], -0.232 (inactive). Also, the z-score in experiment [8] was -0.779 (inactive); in [9], 0.572. The composite z-score in experiment [4] is -0.463 (inactive); in experiment [10] it was -0.197.

Consider `[N-]=[N+]=Nc1ccccc1[C@@H]1OC(c2ccc(OCCCO)cc2)=N[C@]1(Cc1ccccc1)C(=O)N1CCOCC1`, for which the z-score in experiment [1] was -0.601; in [2], -0.294 (inactive); in experiment [3], -1.6 (inactive); in experiment [5], -0.0279 (inactive); in [6], 0.857 (inactive); in [7], 0.266 (inactive). Besides, the values for the z-score in experiment [8] and in experiment [9] were -0.412 (inactive) and -1.58, respectively. The composite z-score in [4] was 0.291 (inactive); in experiment [10], -0.0062.

Turning to `Oc1ccc2cc[n+](Cc3sc4ccccc4c3Cl)cc2c1`, the z-score in experiment [1] is -1.23; in experiment [2] it was -0.225 (inactive); in experiment [3], -1.42 (inactive); in [5] it was -0.0748 (inactive); in experiment [6] it was 0.474 (inactive); in [7], -0.257 (inactive). Also, the results for the z-score in experiment [8] and in experiment [9] were -0.952 (inactive) and -0.624, respectively. Further, the composite z-score in experiment [4] was -0.427 (inactive); in [10], -0.0095.

For `[N-]=[N+]=Nc1ccccc1[C@@H]1OC(c2ccc(OCCCO)cc2)=N[C@]1(CCS(=O)(=O)c1ccccc1)C(N)=O`, the z-score was 0.396 in experiment [1]; -0.0185 (inactive) in experiment [2]; -0.706 (inactive) in experiment [3]; -0.291 (inactive) in experiment [5]; -0.0594 (inactive) in experiment [6]; 0.326 (inactive) in experiment [7]. For the same compound, the z-score in experiment [8] is -0.397 (inactive); in [9] it was -0.699. The composite z-score in experiment [4] is 0.796 (inactive); in experiment [10], 0.0975.

As for `COc1ccccc1CN1C(=O)c2ccccc2[C@@]2(Cc3ccccc3N(CC(C)C)C2=O)[C@@H]1c1ccc(CO)cc1`, the z-score in experiment [1] was -0.593; in experiment [2] it was 0.0849 (inactive); in experiment [3] it was -0.681 (inactive); in [5] it was 0.332 (inactive); in [6] it was -1.04 (inactive); in experiment [7], -0.169 (inactive). The z-score was -0.0353 (inactive) in [8] and -0.564 in [9]. Further, the composite z-score in [4] is -0.359 (inactive); in [10], 0.0957.

For `CC(C)C(O)C1C=CC2C(=O)N(c3ccccc3)C(=O)C2N1Nc1ccc([N+](=O)[O-])cc1` (stereo not given), the z-score was -0.283 in experiment [1]; -0.539 (inactive) in [2]; -0.413 (inactive) in experiment [3]; 0.312 (inactive) in experiment [5]; -0.0749 (inactive) in experiment [6]; -0.912 (inactive) in experiment [7]. The values for the z-score in experiment [8] and in experiment [9] were -0.347 (inactive) and -0.601, respectively. Moreover, the figures for the composite z-score in experiment [4] and in [10] were -0.0755 (inactive) and 0.302, respectively.

Turning to `COc1ccccc1CN1C(=O)c2ccccc2[C@@H](C(=O)NC2CC2)[C@@H]1c1ccc(CO)cc1`, the z-score was 0.103 in experiment [1]; -0.561 (inactive) in experiment [2]; 0.84 (inactive) in [3]; -0.342 (inactive) in [5]; 0.184 (inactive) in experiment [6]; 0.421 (inactive) in experiment [7]. Moreover, the z-score in [8] is 0.119 (inactive); in experiment [9], 0.407. The composite z-score in [4] is -0.245 (inactive); in [10], -0.0085.

For the compound `C=C(COC)/C(=C/C[C@@H](OC(C)=O)c1ccc(OCCO)cc1)c1cnc2ccccc2c1`, the z-score in experiment [1] is 0.638; in experiment [2], -1.39 (inactive); in experiment [3], 0.748 (inactive); in experiment [5], -0.128 (inactive); in [6], -1.49 (inactive); in [7], 1.06 (inactive). The figures for the z-score in experiment [8] and in experiment [9] were 0.968 (inactive) and 0.371, respectively. The values for the composite z-score in experiment [4] and in [10] were -5.97 (inactive) and 0.241, respectively.

Consider `Cc1nc2cc(Br)ccc2c(=O)o1`, for which the z-score is 0.817 in experiment [1]; -0.691 (inactive) in experiment [2]; 0.065 (inactive) in [3]; -0.214 (inactive) in experiment [5]; -1.08 (inactive) in experiment [6]; 0.705 (inactive) in experiment [7]. Also, the z-score in experiment [8] was 1.42 (inactive); in [9], 1.21. Also, the composite z-score was -0.442 (inactive) in experiment [4] and -0.0426 in experiment [10].

Consider `C=CCOC(=O)[C@H]1[C@@H]2C(=O)O[C@@H](c3ccccc3)[C@@H](c3ccccc3)N2[C@@H](c2ccc(OCCOC(=O)[C@@H]3C[C@@H]4C(=O)N[C@@H](CCCCNC(C)=O)C(=O)N4[C@@H]3c3ccc(O)cc3)cc2)[C@]12C(=O)Nc1ccccc12`, for which the z-score in [1] was -0.707; in [2], 0.857 (inactive); in experiment [3] it was -0.0524 (inactive); in experiment [5], 1.83 (inactive); in experiment [6], 1.74 (inactive); in [7], -0.605 (inactive). The z-score in experiment [8] is -1.35 (inactive); in experiment [9] it was -0.407. For the same compound, the composite z-score in experiment [4] was 0.0572 (inactive); in [10] it was -0.0018.

In the case of `Cc1ccc(N2C(=O)c3ccccc3[C@@H](C(=O)NC3CC3)[C@@H]2c2ccc(CO)cc2)nc1`, the z-score is -0.0178 in experiment [1]; -0.625 (inactive) in [2]; 0.584 (inactive) in experiment [3]; 0.0714 (inactive) in experiment [5]; -0.155 (inactive) in [6]; 0.659 (inactive) in [7]. Also, the z-score in experiment [8] is 0.188 (inactive); in [9] it was 0.154. The composite z-score was -0.162 (inactive) in [4] and -0.128 in experiment [10].

The values are drawn from PubChem BioAssay.
